Among the data in ChEMBL document CHEMBL4296182, “CO-ADD screening of NIH NCI Diversity Set V” are Inhibition values, retold here.

For part of these data: Results with a measured potency or affinity are listed apart.

Test [1] has as its system Staphylococcus aureus. Briefly: Antibacterial activity against Staphylococcus aureus MRSA ATCC 43300 (CO-ADD:GP_020); MIC in CAMBH media using NBS plates, by Resazurin F(560/590). Conditions: Concentration 20 uM, ASSAY_TEST Inhibition of Bacterial Growth, detection method Resazurin, Fluorescence (ex560/em590), MEDIA CAMHB, plate type 384well, CORNING #3640, time 18 hr. Type of test: functional.

Test [2] concerns Acinetobacter baumannii. Briefly: Antibacterial activity against Acinetobacter baumannii ATCC 19606 (CO-ADD:GN_034); MIC in CAMBH media using NBS plates, by Resazurin F(560/590). Type of test: functional. Conditions: Concentration 20 uM, ASSAY_TEST Inhibition of Bacterial Growth, detection method Resazurin, Fluorescence (ex560/em590), MEDIA CAMHB, plate type 384well, CORNING #3640, time 18 hr. For orientation: The colour change of resazurin is a common sign of viable cells or microbes.

Test [3] concerns Escherichia coli. Briefly: Antibacterial activity against Escherichia coli ATCC 25922 (CO-ADD:GN_001); MIC in CAMBH media using NBS plates, by Resazurin F(560/590). Type of test: functional. As to conditions: Concentration 20 uM, ASSAY_TEST Inhibition of Bacterial Growth, detection method Resazurin, Fluorescence (ex560/em590), MEDIA CAMHB, plate type 384well, CORNING #3640, time 18 hr.

In test [4] the test system is Klebsiella pneumoniae. As to conditions: Concentration 20 uM; ASSAY_TEST Inhibition of Bacterial Growth; detection method Absorption (OD600); MEDIA CAMHB; plate type 384well; NBS; CORNING #3640; time 18 hr.
For test [5], the system named is Candida albicans. As to conditions: 20 µM.
For test [6], the system named is Cryptococcus neoformans. Conditions: Concentration 20 uM; ASSAY_TEST Inhibition of Fungal Growth; detection method Resazurin; Absorption (OD600-OD570); plate type 384well; NBS; CORNING #3640.

As for `Nc1ccccc1C(=O)Nc1ccc(Cl)cc1Cl`, the Inhibition in test [1] was 13.76%; in test [2] it was -19.7%; in test [3], 13.8%; in test [4] it was 0.81%; in test [5], 3.17%; in test [6] it was -17.52%.
In the case of `Sc1nc2c[nH]c(S)nc-2n1`, the Inhibition in test [1] was 21.94%; in test [2] it was -11.86%; in test [3], 14.36%; in test [4], 15.98%; in test [5], 5.35%; in test [6], -7.36%.
For the molecule `O=C(NC(=S)Nc1cccc2c(O)cccc12)c1cccc(Br)c1`, the Inhibition in test [1] was 25.64%; in test [2], -2.51%; in test [3], 14.87%; in test [4], 10.97%; in test [5] it was 12.3%; in test [6] it was -5.01%.
Take `Cc1c(O)ccc2c(O)c(NC(=O)c3ccc4c(c3)CCC(C)(C)O4)c(=O)oc12` [CYCLONOVOBIOCIC ACID]: the Inhibition in test [1] was 10.86%; in test [2], 10.56%; in test [3], -1.41%; in test [4] it was 4.57%; in test [5], 4.26%; in test [6], -3.84%.
As for `O=C(NN1CCCCC1)NN1CCCCC1`, the Inhibition in test [1] was 9.98%; in test [2], 7.95%; in test [3], 2.92%; in test [4], -4.05%; in test [5] it was 1.96%; in test [6], -2.31%.
Turning to `CS(=O)(=O)O.OC(c1cc(C(F)(F)F)nc2c(Cl)cc(Cl)cc12)C1CCCCN1` (stereo not drawn), the Inhibition in test [1] is 10.44%; in test [2], 6.66%; in test [3], 19.86%; in test [4] it was 9.3%; in test [5], 1%; in test [6] it was -0.51%.
Consider `CCCCC[C@H](O)/C=C/[C@@H]1[C@@H](C/C=C\CCCC(=O)O)[C@@H](O)C[C@H]1O.NC(CO)(CO)CO` [DINOPROST TROMETHAMINE], for which the Inhibition in test [1] is 12.44%; in test [2], -5.18%; in test [3], 11.57%; in test [4] it was 16.21%; in test [5], -0.17%; in test [6] it was -7.36%.
For `N#CCCCCN1CCCC1`, the Inhibition was 4.35% in test [1]; -8.73% in test [2]; 3.27% in test [3]; 18.95% in test [4]; -1.32% in test [5]; -2.95% in test [6].
As to `Oc1ccc(-c2nc3ccccc3s2)c(O)c1`, the Inhibition in test [1] was -7.97%; in test [2], -9.73%; in test [3], 5.22%; in test [4] it was 6.81%; in test [5], 13.4%; in test [6], -4.68%.
With `CCc1oc2ccccc2c1C(=O)c1cc(Br)c(O)c(Br)c1` [BENZBROMARONE], the Inhibition in test [1] was -12.4%; in test [2], -9.24%; in test [3] it was 7.93%; in test [4] it was 12.45%; in test [5], 9.57%; in test [6], -6.93%.
As to `Cc1cc(O)c2cc(C(=O)c3ccccc3)ccc2n1`, the Inhibition is 13.49% in test [1]; 5.7% in test [2]; 2.87% in test [3]; 7.32% in test [4]; 2.58% in test [5]; -7.43% in test [6].
Consider `N#C/C(=C\c1cc(O)c(O)c(O)c1)C(N)=O`, for which the Inhibition in test [1] is -3.49%; in test [2] it was 6.06%; in test [3], 5.21%; in test [4] it was 9.86%; in test [5], 5.49%; in test [6], -11.36%.
Regarding `NC(S)=Nc1cccc(Cl)c1`, the Inhibition in test [1] is 9.52%; in test [2] it was -8.51%; in test [3], 1.81%; in test [4], 0.23%; in test [5], 2.81%; in test [6], -2.86%.
As for `O=C(O)c1ccc(OCCOc2ccccc2)cc1`, the Inhibition in test [1] was -1.13%; in test [2], -7.25%; in test [3], 7.53%; in test [4], 15.54%; in test [5] it was 7.45%; in test [6], -11.92%.
`O=S1(=O)CSCS(=O)(=O)C1`: the Inhibition in test [1] is -12.69%; in test [2] it was -2.62%; in test [3], -18.14%; in test [4], 0.72%; in test [5] it was 5.55%; in test [6], 27.89%.
Take `CC1=NN(c2ccccc2)C(=O)C1C(=S)SC1CC(=O)NC1=O` (stereo not drawn): the Inhibition in test [1] was 3.9%; in test [2] it was 14.97%; in test [3], -13.13%; in test [4], 16.67%; in test [5] it was 6.57%; in test [6], 3.97%.
With `O=C(CSc1nc2ccc([N+](=O)[O-])cc2s1)c1ccc2ccccc2c1`, the Inhibition was -1.33% in test [1]; 12.85% in test [2]; 5.26% in test [3]; 23.99% in test [4]; 1.85% in test [5]; 15.23% in test [6].
As for `CN1C(=O)c2ccccc2Cc2c(NCc3ccccc3)ncnc21`, the Inhibition in test [1] was 11.35%; in test [2] it was 7.35%; in test [3] it was 1.48%; in test [4], 18.62%; in test [5], 6.22%; in test [6], -9.85%.

As usually defined, the Inhibition is the change of the read-out against control, counted positive when it falls.
